About 250 (13%) of roughly 1,900 compounds were called active. About 4% were inconclusive and are not listed.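 Rule for the calls: active = fitted curve reaches 40% rescue activity at or below the top valid dose, in every test run; inconclusive = test runs disagree, some active and some inactive; inactive = every run misses the threshold or moves the wrong way.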 Only a sample is shown. Results with a measured potency or affinity are listed apart.
Test: suppressors of statin myotoxicity in myotubes, dose response, cell-based, C2C12 myotubes, ATP luminescence, cherry pick (AID 624405);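 note: myotubes are challenged with simvastatin at 10 µM to lower ATP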
Details: C2C12 myotubes + simvastatin, 48 h, scaled: DMSO wells 0, geranylgeraniol wells 100; series mostly up to 19.5 µM; rescue activity (ATP increase): at the top concentration

Row | SMILES | rescue activity (ATP increase)
1 | Cc1ccc(CN(C(=O)c2ccco2)C(C(=O)NC2CCCC2)c2ccc(N3CCOCC3)cc2)cc1 (stereo not given) | 0.628% (inactive)
2 | COc1ccc(NC(=O)Nc2ccc3c(c2)C(=O)N([C@H](C)CO)C[C@H](C)[C@@H](CN(C)Cc2ccc(C(F)(F)F)cc2)OCCCC[C@H](C)O3)cc1 | 14% (inactive)
3 | Cc1ccc(S(=O)(=O)N(C)C[C@@H]2Oc3c(NC(=O)Nc4ccccc4)cccc3C(=O)N([C@H](C)CO)C[C@@H]2C)cc1 | 33.4% (inactive)
4 | C[C@@H]1CN([C@H](C)CO)C(=O)c2cccc(NC(=O)Nc3ccccc3)c2O[C@@H]1CN(C)S(=O)(=O)c1ccccc1 | 26.7% (inactive)
5 | Cc1ccc(S(=O)(=O)N(C)C[C@@H]2Oc3c(NC(=O)Nc4ccccc4)cccc3C(=O)N([C@H](C)CO)C[C@H]2C)cc1 | -25.3% (inactive)
6 | Cc1ccc(S(=O)(=O)N(C)C[C@@H]2Oc3c(NC(=O)Nc4ccccc4)cccc3C(=O)N([C@@H](C)CO)C[C@@H]2C)cc1 | 36.3% (inactive)
7 | c1cnc2ccc(C(c3nnnn3C3CCCC3)N3CCN(c4nc5ccccc5s4)CC3)cc2c1 (stereo not given) | 5.08% (inactive)
8 | CC(C)NC(=O)CN1C(=O)NC(CCc2ccccc2)C1=O (stereo not given) | -27.9% (inactive)
9 | CCCn1c2c(c(O)c(C(=O)NC)c1=O)CCCC2 | 32.2% (inactive)
10 | C[C@H]1CN([C@@H](C)CO)S(=O)(=O)c2ccc(C#CC3CCCCC3)cc2O[C@H]1CN(C)C(=O)Cc1ccncc1 | -18.7% (inactive)
11 | COc1ccc(S(=O)(=O)N2CCOCC2)cc1NC(=O)CSc1ncccn1 | -4.59% (inactive)
12 | Cc1c(N=Cc2c(O)n(Cc3ccco3)c(=O)c3ccccc23)c(=O)n(-c2ccccc2)n1C | 27.1% (inactive)
13 | CCOC(=O)C1CCN(S(=O)(=O)c2nc3nc(C)cc(C)n3n2)CC1 | -11.5% (inactive)
14 | O=C(NNC(=O)c1ccncc1)Nc1ccc(N=Nc2ccccc2)cc1 | -47.4% (inactive)
15 | COc1ccc(C#Cc2ccc([C@H]3[C@H]4CN(C(=O)c5ccncc5)CCCCN4[C@H]3CO)cc2)cc1 | 28.5% [at 21 µM] (inactive)
16 | C[C@@H]1CN([C@@H](C)CO)C(=O)c2cc(NS(=O)(=O)c3cccs3)ccc2O[C@@H]1CN(C)Cc1ccc2c(c1)OCO2 | 31.3% (inactive)
17 | C[C@H]1CN([C@@H](C)CO)C(=O)c2cccc(NS(=O)(=O)c3cccs3)c2O[C@@H]1CN(C)C(=O)Nc1ccc(C(F)(F)F)cc1 | -2.23% (inactive)
18 | Cc1cccc(OCC(=O)Nc2cc(C)ccc2O)c1 | 23.5% (inactive)
19 | Cc1ccc(-c2noc(-c3cccs3)n2)cc1 | -4.64% (inactive)
20 | COc1ccccc1-c1noc(-c2ccncc2)n1 | 8.68% (inactive)

Row | SMILES | rescue activity (ATP increase)
21 | Cc1ccc(C(=O)OCC(=O)Nc2ccc3c(c2)OCO3)cc1S(=O)(=O)N1CCOCC1 | -31.5% (inactive)
22 | CCOC(=O)C(C)n1nc(/C=C/c2ccccc2)ccc1=O (stereo not given) | -17.3% (inactive)
23 | C[C@@H]1CN([C@@H](C)CO)C(=O)Cc2cc(NC(=O)Cc3cn(C)c4ccccc34)ccc2O[C@H]1CN(C)Cc1ccc(Oc2ccccc2)cc1 | 10.6% (inactive)
24 | O=C(Nc1nc2c(s1)CCCC2)c1ccc(Br)o1 | -45% (inactive)
25 | C[C@H](CO)N1C[C@H](C)[C@@H](CN(C)S(=O)(=O)c2cn(C)cn2)Oc2ccc(NC(=O)Nc3ccc(C(F)(F)F)cc3)cc2C1=O | 17.3% (inactive)
26 | C[C@H](CO)N1C[C@H](C)[C@@H](CN(C)S(=O)(=O)c2ccc(Cl)cc2)Oc2c(NC(=O)Nc3ccc(C(F)(F)F)cc3)cccc2C1=O | 1.28% (inactive)
27 | C[C@H](N)c1nnc(SCC(=O)c2ccc(Cl)cc2)o1 | 19% (inactive)
28 | CC(C)CC#Cc1cnc2c(c1)C(=O)N([C@@H](C)CO)C[C@@H](C)[C@H](CN(C)S(=O)(=O)c1cccs1)O2 | 0.138% (inactive)
29 | CCn1c(CSc2nc(C)cc(C)n2)nnc1SCC(=O)Nc1nc(-c2ccccc2)cs1 | -15.7% (inactive)
30 | COc1ccc(S(=O)(=O)Nc2cccc3c2O[C@H](CN(C)S(=O)(=O)c2ccc(Cl)cc2)[C@H](C)CN([C@@H](C)CO)C3=O)cc1 | 23% (inactive)
31 | CCOc1ccccc1C(=O)n1nc(C)cc1C | 26.2% (inactive)
32 | CCOC(=O)Cn1c(=O)c2c(nc3n2CCN3Cc2ccccc2)n(C)c1=O | 40.9% (inactive)
33 | CCCCOC(=O)Cn1c(=O)c2c(nc3n2CCCCN3c2ccc(C)cc2)n(C)c1=O | -4.89% (inactive)
34 | O=C1c2ccccc2C(=O)N1CCC1=CCCCC1 | -38.2% (inactive)
35 | C[C@@H]1CN([C@H](C)CO)C(=O)c2cccc(NS(=O)(=O)c3cccs3)c2O[C@@H]1CN(C)S(=O)(=O)c1cccs1 | 16.3% (inactive)
36 | Fc1ccccc1OCCCN1CCOCC1 | 6.51% (inactive)
37 | C[C@H]1CN([C@@H](C)CO)C(=O)c2cc(/C=C/c3ccccc3)cnc2O[C@@H]1CN(C)C(=O)Nc1ccccc1F | 21.6% (inactive)
38 | C=CCSc1nc(C)c2cc(C)cc(C)c2n1 | -29.5% (inactive)
39 | O=S(=O)(NCc1csc(-c2cccs2)n1)c1cccc(C(F)(F)F)c1 | 12.9% (inactive)
40 | CC(C)(CSc1ncccn1)NS(=O)(=O)c1ccccc1 | -8.32% (inactive)

Row | SMILES | rescue activity (ATP increase)
41 | COc1ccc(NC(=O)N(C)C[C@H]2OCCCC[C@H](C)Oc3ccc(NS(=O)(=O)c4c(C)noc4C)cc3C(=O)N([C@@H](C)CO)C[C@H]2C)cc1 | 6.36% (inactive)
42 | Cc1cc(C)n(C(=O)c2ccc(S(=O)(=O)NCC3CCCO3)cc2)n1 (stereo not given) | 2.29% (inactive)
43 | C[C@@H]1CN([C@@H](C)CO)C(=O)c2cccc(NC(=O)C3CCCCC3)c2O[C@H]1CN(C)S(=O)(=O)c1ccc(Cl)cc1 | 12.9% (inactive)
44 | C[C@@H]1CCCCO[C@@H](CN(C)Cc2ccc(Cl)c(Cl)c2)[C@H](C)CN([C@@H](C)CO)C(=O)c2cc(NC(=O)Cc3ccccc3)ccc2O1 | 34.2% [at 21 µM] (inactive)
45 | O=c1cc(CN2CCN(Cc3ccccc3)CC2)c2cc3c(cc2o1)CCC3 | -1.9% (inactive)
46 | Cc1sc2nc3ccc(N4CCCCC4)nn3c(=O)c2c1C | -16.1% (inactive)
47 | Cc1cccn2c(=O)c3cc(C(=O)NCCC4=CCCCC4)n(C)c3nc12 | -167% (inactive)
48 | CN(C)C(CNC(=O)NC1CCCCC1)c1cccnc1 (stereo not given) | 3.47% (inactive)
49 | C[C@@H]1CN([C@@H](C)CO)C(=O)c2cc(NC(=O)Nc3ccc(F)cc3)ccc2O[C@@H](C)CCCCO[C@H]1CN(C)Cc1ccncc1 | 18.6% [at 21 µM] (inactive)
50 | COC(=O)c1cc(OC)c(OC)cc1NC(=O)Nc1cccc(C(C)=O)c1 | 38.3% (inactive)
51 | C[C@H]1CN([C@@H](C)CO)C(=O)Cc2cc(NC(=O)Cc3ccccc3)ccc2O[C@@H]1CN(C)Cc1ccc(Oc2ccccc2)cc1 | 30.6% [at 21 µM] (inactive)
52 | O=C(COc1cccc(C(F)(F)F)c1)Nc1ccc(S(=O)(=O)N2CCCC2)cc1 | -40.5% (inactive)
53 | O=C(OCCOc1ccc(Br)cc1)c1cnccn1 | 9.55% (inactive)
54 | O=C(c1cnccn1)N1CCN(C/C=C/c2ccccc2)CC1 | 16.1% (inactive)
55 | C[C@H]1CN([C@@H](C)CO)C(=O)c2cc(NC(=O)C3CC3)ccc2O[C@@H]1CN(C)CC1CCCCC1 | 7.65% [at 21 µM] (inactive)
56 | C[C@H](CO)N1C[C@H](C)[C@H](CN(C)Cc2ccc(C(F)(F)F)cc2)Oc2c(NC(=O)Nc3cccc4ccccc34)cccc2C1=O | -21.9% (inactive)
57 | C[C@@H]1CN([C@H](C)CO)C(=O)c2cc(NC(=O)Nc3cccc4ccccc34)ccc2O[C@@H](C)CCCCO[C@@H]1CN(C)Cc1ccc2c(c1)OCO2 | -26.6% (inactive)
58 | COc1ccc(NC(=O)Nc2ccc3c(c2)C(=O)N([C@@H](C)CO)C[C@H](C)[C@@H](CN(C)Cc2ccc(C(F)(F)F)cc2)OCCCC[C@H](C)O3)cc1 | -29.1% (inactive)
59 | C[C@@H]1CN([C@@H](C)CO)C(=O)c2cccc(NC(=O)C3CCOCC3)c2O[C@@H]1CN(C)S(=O)(=O)c1cn(C)cn1 | 10.6% (inactive)
60 | COC(=O)[C@H]1[C@H](CO)[C@H]2Cn3c(ccc(C4=CCCCC4)c3=O)[C@H]2N1CC1CCCCC1 | 34.2% (inactive)
